HPGD block = blocks human HPGD enzyme activity; purified HPGD, NADH fluorescence kinetic, PGE2 substrate; Potency, µM, for inactives: at the highest dose activity change, negative = inhibition, hits mostly inhibitors; 150,000 compounds, 4.3% hits; AID 894; active means well fitted inhibition curve with a large enough effect, not every such curve was filed as active; inconclusive means small, poorly fitted or top-dose-only effect, or another doubt; inactive means no such curve, though single readings can be large or run the other way; further: potency means the concentration at half of the fitted maximal effect
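NADH formation kinetics: reaction with 30 uM PGE2 and 1 mM NAD+ (final), 20 nM enzyme, Tris-HCl pH 8 with Tween 20, after 15 min compound preincubation at room temperature. Fluorescence change, last versus first of five reads.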
ALOX12 inhib = inhibitors of human 12-lipoxygenase (ALOX12) | P18054 | purified 12-hLO, xylenol orange hydroperoxide absorbance | Potency, µM (top dose mostly 57.1 µM), inactives show at the top dose activity change, negative = inhibition, hits mostly inhibitors | 150,000 compounds, 0.12% hits | AID 1452; further: potency means the concentration at half of the fitted maximal effect; nearly all actives have a fitted effect of over 55% in size
Target sequence (P18054 whole entry, looked up): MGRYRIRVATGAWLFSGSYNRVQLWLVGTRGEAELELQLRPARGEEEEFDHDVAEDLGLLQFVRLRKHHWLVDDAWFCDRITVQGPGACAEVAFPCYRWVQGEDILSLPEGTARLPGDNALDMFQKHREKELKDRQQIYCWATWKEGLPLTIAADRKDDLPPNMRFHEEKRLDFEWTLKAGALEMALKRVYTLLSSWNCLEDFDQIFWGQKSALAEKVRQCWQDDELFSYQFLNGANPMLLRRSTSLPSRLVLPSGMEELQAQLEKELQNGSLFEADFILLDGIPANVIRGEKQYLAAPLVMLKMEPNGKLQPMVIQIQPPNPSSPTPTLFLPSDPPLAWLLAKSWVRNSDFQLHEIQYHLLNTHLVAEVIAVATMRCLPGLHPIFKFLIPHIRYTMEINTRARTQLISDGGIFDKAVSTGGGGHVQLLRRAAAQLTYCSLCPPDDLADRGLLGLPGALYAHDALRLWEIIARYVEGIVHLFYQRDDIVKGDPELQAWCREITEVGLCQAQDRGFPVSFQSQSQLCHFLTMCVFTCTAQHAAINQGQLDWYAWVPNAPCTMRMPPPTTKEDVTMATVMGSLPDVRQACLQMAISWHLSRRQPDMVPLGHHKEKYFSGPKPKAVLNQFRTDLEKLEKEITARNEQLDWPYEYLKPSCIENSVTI
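Hydroperoxide output read as Fe(III)-xylenol orange absorbance, 573-to-405 nm ratio, after 30 min reaction with 40 uM arachidonic acid. Enzyme: 150 nM purified human 12hLO, 15 min compound preincubation; 25 mM Hepes pH 7.0, room temperature.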
IMPase Li inh = cell-permeable IMPase inhibitors with lithium potentiation | Potency, µM (highest dose often 59.4 µM), inactives show top-dose activity, negative = IMPase inhibition, most hits filed as inhibitors | 210,000 compounds, 0.35% hits | AID 1457 | CHO-M1 cells, IP1 TR-FRET (IP-One), carbachol + lithium;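 further: IP1 builds up when IMPase is blocked and the TR-FRET signal falls; potency means the concentration at half of the fitted maximal effect; plate controls were basal vehicle for no effect and high inhibitor control for full effect; nearly all actives have a fitted effect of over 50% in size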
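IP1 accumulation measured by competitive TR-FRET in lysed CHO-M1 cells after 30 min compound exposure at 37C, with a small lithium addition to potentiate weak responses. Hill-equation AC50 from ratio and donor-channel data.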
IMPase cell inh = cell-permeable inhibitors of inositol monophosphatase (IMPase). CHO-M1 cells, IP1 accumulation, HTRF TR-FRET ratio. AID 901. 120,000 tested, under 10 active. inhibition (IP1 accumulation), % at 46.1 µM. P97697; active means well fitted curve in the direction sought with a large enough effect in the signal ratio, not every such curve was filed as active; inconclusive means small, poorly fitted or top-dose-only effect, or a change in a side signal; inactive means no such curve, though single readings can be large or run the other way; the % refers to the signal ratio;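 further: cells stimulated with carbachol in lithium chloride buffer; plate controls were DMSO basal wells for no effect and reference inhibitor wells for full effect; higher means more IMPase inhibition seen as more IP1 and lower FRET ratio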
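Elevated IP1 in lysates lowers TR-FRET signal (665/620 ratio and 620 channel reported). Cells were CHO-M1, given carbachol (50 uM as added) plus 50mM LiCl, pH 7.4, 30 min, 37C; compounds titrated up to 46 uM; AC50 by Hill equation.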
PNC inhibitor = perinucleolar compartment assembly inhibition; PC3M PTB-GFP, PNC prevalence imaging, 16 h; stronger effect = lower value; activity change (PNC), negative = inhibition, % at 10 µM; 140,000 compounds, 3.1% hits;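 active means readout at or below -70, meaning at least 70% loss of cells showing the perinucleolar compartment, a nuclear body marking cancer cells; inconclusive means readout between -30 and a set limit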;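 further: plate controls were DMSO wells for no effect and camptothecin positive control wells for full effect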
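Read-out is percentage of cells bearing a perinucleolar compartment, from automated 20x imaging of fixed, Hoechst-stained PC3M PTB-GFP cells. Cells were seeded 4 h, then exposed 16 h to compound (23 nl of library stock) in duplicate plates.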
ALOX15B inhib = 15-hLO-2 (ALOX15B) enzyme inhibition | O15296 | purified 15hLO-2, xylenol orange hydroperoxide absorbance | Potency, µM (highest dose often 57.1 µM), without a hit: top-dose activity change, negative = inhibition, most hits filed as inhibitors | 110,000 compounds, 0.56% hits; further: potency means the concentration at half of the fitted maximal effect; nearly all actives have a fitted effect of over 60% in size
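Screening format was qHTS against 50 nM purified 15hLO-2 in Hepes pH 7.5 with detergent. Activity follows hydroperoxide formation from 45 uM arachidonic acid, measured as 573:405 nm absorbance ratio of the ferric-xylenol orange complex.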
Active calls of the source: *; ? = inconclusive; / = not tested or not shown; [ ] = another dose, or the depositor's remark. The list is not random: actives were taken first. Their share in the collection is about 5.4%. Unless noted, the call rests on the fitted dose curve; in most records, active means well fitted curve in the direction sought with a large enough effect; inconclusive means small, poorly fitted or top-dose-only effect, or another doubt; inactive means no such curve, though single readings can be large; an effect the other way counts as inactive or inconclusive. Unless noted, on the % scale 0 is the no-effect control and ±100 the full control effect.

SMILES	HPGD block	ALOX12 inhib	IMPase Li inh	IMPase cell inh	PNC inhibitor	ALOX15B inhib
CCS(=O)(=O)c1nnnn1-c1ccccc1S(C)(=O)=O	-5%	-1%	3%[38.3 µM]	-10	-117*	3%
Cc1ccc(NC(=O)c2ccc(NCc3ccco3)c([N+](=O)[O-])c2)cc1Cl	-12%	-2%	13%	-13	-25	/
Cc1cccc(CNc2ncnc3ccc(-c4ccc(C(=O)N(C)C)cc4)cc23)c1	?	?	24%	/	/	68%
CS(=O)(=O)N(Cc1ccccc1)c1ccc(C(=O)NCc2ccccc2)cc1	-8%	0%	26%[38.3 µM]	2	?	4%
N=C(N)SC(c1ccccc1)c1ccccc1	-4%	2%[11.4 µM]	-8%	/	/	13%[11.4 µM]
O=C(CSc1cn(CCNC(=O)c2cccs2)c2ccccc12)NC1CCCC1	20µM*	0%	34%[38.3 µM]	6	-16	-6%
COc1ccc(C(=O)Nc2sc(C(=O)N(C)C)c(C)c2C#N)cc1[N+](=O)[O-]	-26%	-5%	-1%	/	34	/
CC[C@]1(c2ccccc2)NC(=O)N(C)C1=O	2%	-2%[25.6 µM]	3%	-8[20.6 µM]	/	0%[25.6 µM]
N#Cc1c(-c2ccncc2)c2c([nH]c1=S)CCCC2	22µM*	-15%	-7%[38.3 µM]	-2	30	-23%
O=C(CSc1nc2ccc(NC(=O)C3CCCCC3)cc2s1)NCC1CCCO1 (stereo not given)	28µM*	3%	8%	/	-10	/
OCC1=CC[N+]2(Cc3ccccc3)CCC(O)[C@@H]12 (stereo not given in full)	2%	/	-3%	/	/	/
Cc1cccc2c1N(CCCOc1ccccc1)C(=O)C2=O	28µM*	-21%	-1%[38.3 µM]	8	26	-28%
Cn1c(SCc2cccc3ccccc23)nnc1-c1ccco1	?	-2%	21%[38.3 µM]	-5	-16	0%
O=C(N/N=C/c1ccc([N+](=O)[O-])cc1)c1ccc2nc[nH]c2c1	-10%	-1%	-6%[38.3 µM]	-2	-88*	3%
Cc1ccc(-c2nc(N3CCCC(C)C3)c3ccccc3n2)cc1 (stereo not given)	/	/	/	4	/	/
COc1ccc2cnn(-c3ccc(C)cc3)c(=O)c2c1OC	25µM*	-2%	-29%[38.3 µM]	-4	-18	8%
CCCCN(CCCC)S(=O)(=O)c1ccc(SCC(=O)OCC)c([N+](=O)[O-])c1	-17%	0%	7%[38.3 µM]	-5	-87*	-6%
CCCCNC(=O)c1sc(=S)n2c1[nH]c(=O)c1ccccc12	-21%	-19%	17%[38.3 µM]	5	-19	-12%
Cc1ccsc1/C=N/n1c(-c2ccccc2)n[nH]c1=S	13µM*	-2%	5%	/	25	/
NCS(=O)(=O)O	-8%	-5%[11.4 µM]	-6%	/	/	-1%[11.4 µM]
O=C(CC1N=C2c3ccccc3N=C(SCC(=O)Nc3cccc(Cl)c3)N2C1=O)NCc1cccs1 (stereo not given)	/	/	/	4	/	/
C[N+]1(CCC(=O)c2ccco2)CC2CCC(CC2)C1 (stereo not given)	0%	4%[11.4 µM]	2%	/	/	-6%[11.4 µM]
CCN(C(=O)CN1CCOCC1)c1c(N)n(Cc2ccccc2)c(=O)[nH]c1=O	/	/	-1%	/	/	/
Oc1ccccc1C(=S)N1CCCCC1	14µM*	-4%	-5%[38.3 µM]	-3	-5	?
COCCCn1c(SCC(=O)Nc2ccc(C(=O)OC)cc2)nc2ccccc2c1=O	-15%	-18%	7%[38.3 µM]	-6	-117*	0%
SMILES	HPGD block	ALOX12 inhib	IMPase Li inh	IMPase cell inh	PNC inhibitor	ALOX15B inhib
CC(C)[C@H](NC(=O)c1ccccc1)C(=O)OCC(=O)NCCc1ccc(F)cc1	-12%	-2%	9%	/	-134*	/
Cc1ccc2nc(-c3ccc(NC(=O)COc4ccc(Cl)c(C)c4)cc3)sc2c1	/	/	/	-6	/	/
CCOC(=O)c1c(-c2cccs2)csc1NC(=O)CCCC(=O)O	-25%	2%	10µM*	?	98	-9%
C[N+](C)([O-])Cc1cc(-c2ccccc2)ccc1O	-11%	1%[11.4 µM]	-9%	/	/	-2%[11.4 µM]
CCCCC/C=C\C/C=C\C/C=C\CCCCCCC(=O)O[C@H](COCCCCCCCCCCCCCCCC)COP(=O)([O-])OCC[N+](C)(C)C	-3%	-1%	2%	/	/	/
CCN(CC)CCCNC(=O)C1c2ccccc2C(=O)N(CCOC)C1c1ccc(F)cc1 (stereo not given)	/	/	7%	/	/	/
N#C/C(=C\c1ccc[nH]1)S(=O)(=O)c1ccccc1	4.5µM*	-6%	11%[38.3 µM]	5	12	-14%
CCCCS(=O)(=O)N1CCc2nc(-c3ccc(OC)cc3C)c3c(c2C1)CO[C@@H](c1ccccc1)C3	-5%	3%[11.4 µM]	9%	/	/	/
O=C1NCCCC2c3c(cc(Br)c(O)c3Br)OC12N1CCOCC1 (stereo not given)	32µM*	-5%	37%[38.3 µM]	21	-2	-11%
N#Cc1c(SCC(=O)OCc2ccccc2)nsc1SCC(=O)OCc1ccccc1	-7%	6%	18%[38.3 µM]	4	-101*	-5%
Cc1ccccc1NC(=S)NCc1ccccc1	28µM*	-7%	4%	/	?	/
CC(C)Cc1cc(C(=O)Nc2cc(Cl)ccc2Cl)no1	14µM*	1%	28%[38.3 µM]	4	7	-17%
CCCCOc1cccc(C(=O)N(Cc2ccc(N(C)C)cc2)C2CCS(=O)(=O)C2)c1 (stereo not given)	/	/	/	1	/	/
COc1cccc(C2=NO[C@@H]3C(=O)N(Cc4ccccc4)C(=O)[C@H]23)c1OC	?	-5%	-4%[38.3 µM]	?	-107*	-9%
Cc1ccc2c(c1)/C(=N/O)CCS2	-8%	-3%	-1%[38.3 µM]	-8	?	-4%
COc1ccc(-n2c(=S)[nH]c3c(oc4ccccc43)c2=O)cc1	-26%	-10%	6.3µM*	/	30	/
COC(=O)C(CC(=O)c1ccc(Br)cc1)n1ccnc1 (stereo not given)	2.5µM*	?	5%[38.3 µM]	11	-8	?
CCN(C(=O)COC(=O)c1ccccc1SCC(=O)NC1CCCCCCC1)C1CCS(=O)(=O)C1 (stereo not given)	?	0%	7%	/	-112*	/
O=C(O)c1cnc(-c2ccccc2)nc1Sc1cccc(Cl)c1	22µM*	1%	16%[38.3 µM]	1[1.84 µM]	?	5%[11.4 µM]
NCCNC(=S)S	3.5µM*	-4%[11.4 µM]	-1%	/	/	2%[11.4 µM]
O=[N+]([O-])c1cc(C(F)(F)F)ccc1Sc1ccc2ccccc2n1	16µM*	-9%	36%[38.3 µM]	-1	-20	-12%
Nc1nc2ccccc2n1/N=C/c1ccc([N+](=O)[O-])s1	-21%	-3%	2%	/	-83*	/
O=C(O)c1oc(C(=O)O)c(C(=O)O)c1C(=O)O	-4%	1%[11.4 µM]	5%	/	/	-1%[11.4 µM]
C/C(=N\OCC(=O)Nc1ccccc1C(=O)O)c1cccs1	/	/	-12%	/	/	/
Cc1ccc2c(c1)C(=O)C(=O)N2CCCOc1ccccc1C	/	/	4%	/	/	/
O=C(Nc1sc2c(c1C(=O)O)CCCCC2)c1cccs1	/	/	-3%	/	/	/
CC(C)(C)NC[C@H](O)COc1cccc2c1C[C@@H](O)[C@@H](O)C2	-4%	-4%[25.6 µM]	9%	5[20.6 µM]	/	-3%[25.6 µM]
COC(=O)[C@@H](NC(=O)N1CCc2nc(-c3ccc(OC)cc3C)c3c(c2C1)CO[C@@H](c1ccccc1)C3)C(C)C	-8%	-1%[11.4 µM]	-3%	/	/	/
Cc1ccc(-n2ncc3c(NCCCOC(C)C)ncnc32)c(C)c1	-29%	-6%	2%[38.3 µM]	-2	1	-18%
COc1cc(-c2nc3cnccn3c2Nc2ccc3c(c2)OCCO3)ccc1O	22µM*	1%	24%[38.3 µM]	-1[1.84 µM]	?	-20%[11.4 µM]
